High-throughput results from PubChem.
Exocytosis inh: blocks lytic granule exocytosis; TALL-104 LAMP-1 surface exposure, flow cytometry; cells stimulated with thapsigargin and PMA; AID 651702; inhibition, % at 10 µM; 360,000 compounds, 0.66% hits;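 active = inhibition above about 55%, limit read from the data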
Platelet DG rel: modulates dense granule release in human platelets; human platelet-rich plasma, SFLLRN dense granule ATP release, luminescence; inhibition, %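 (compounds screened at 7.5 µM in platelet-rich plasma)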; 300,000 compounds, 0.22% hits; AID 1663;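 active = mean replicate score, as percent of positive control, at or above 50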
Rce1 inh: blocks yeast Ras-converting enzyme; Q03530; yeast membranes, quenched prenylated peptide cleavage fluorescence; calls only; 290,000 compounds, 0.27% hits; AID 2563;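 active = fall in fluorescence gain of 50% or more versus controls, with final raw signal at or below 3038400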;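 note: plate controls were neutral control wells for no effect and wells lacking membranes for full effect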
M18AAP inhibitor: blocks P. falciparum M18 aspartyl aminopeptidase; recombinant PfM18AAP, H-Glu-NHMec fluorogenic cleavage; inhibition, % at 7.35 µM; 290,000 compounds, 1.2% hits;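 active = inhibition above the campaign mean inhibition over all tested compounds plus 3 SD, cut at about 28% in these data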;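 note: 0% = plate median of test compound wells and 100% = 2 mM ZnCl2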
ABHD5-PLIN5 inh: blocks binding of human ABHD5 to perilipin-5 | inhibition, % at 4 µM | AID 602281 | Split G. princeps luciferase complementation, luminescence, 4 h | 360,000 compounds, 0.78% hits;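 active = inhibition above the mean inhibition across every tested compound plus 3 SD, cut at about 22% in these data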;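 note: 0% = DMSO only wells and the 100% control is not disclosed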
Target sequence (Q00G26 whole entry, looked up): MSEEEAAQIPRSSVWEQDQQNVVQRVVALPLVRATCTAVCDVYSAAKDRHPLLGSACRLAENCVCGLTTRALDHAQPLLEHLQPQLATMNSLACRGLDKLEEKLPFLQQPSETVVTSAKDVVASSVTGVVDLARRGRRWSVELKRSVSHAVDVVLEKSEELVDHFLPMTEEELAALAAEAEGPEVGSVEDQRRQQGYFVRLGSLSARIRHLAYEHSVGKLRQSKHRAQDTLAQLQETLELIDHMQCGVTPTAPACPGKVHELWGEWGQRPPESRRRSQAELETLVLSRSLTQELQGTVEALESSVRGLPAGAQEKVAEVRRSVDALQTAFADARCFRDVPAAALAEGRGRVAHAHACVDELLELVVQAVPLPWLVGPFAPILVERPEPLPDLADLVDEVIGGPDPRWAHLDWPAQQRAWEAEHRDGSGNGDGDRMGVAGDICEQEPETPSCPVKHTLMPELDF
Target sequence (Q8WTS1 whole entry, looked up): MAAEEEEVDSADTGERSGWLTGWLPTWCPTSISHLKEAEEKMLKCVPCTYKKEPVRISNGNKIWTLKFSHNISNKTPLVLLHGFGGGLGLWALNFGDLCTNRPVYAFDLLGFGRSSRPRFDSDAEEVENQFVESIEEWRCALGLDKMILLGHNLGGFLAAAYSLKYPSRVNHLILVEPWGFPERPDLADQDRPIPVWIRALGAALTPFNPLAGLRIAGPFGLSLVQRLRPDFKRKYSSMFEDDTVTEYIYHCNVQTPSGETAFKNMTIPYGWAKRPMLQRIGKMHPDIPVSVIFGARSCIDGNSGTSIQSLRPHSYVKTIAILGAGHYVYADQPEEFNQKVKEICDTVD
* = called active by the depositor; i = inactive; x = no result given; + = active, no number. Rows were chosen to be rich in hits. Some 2.6% of all compounds tested hit in one or more screens of this group.

SMILES	Exocytosis inh	Platelet DG rel	Rce1 inh	M18AAP inhibitor	ABHD5-PLIN5 inh
CN1c2ccccc2C(C)(C)C12C=Cc1cc(O)ccc1O2 (configuration not stated)	3.5	-3.8	i	29.8*	5.3
CC(C)C[C@H](N)c1nnc(SCC(=O)Nc2ccc(Br)cc2)o1	-0.5	1.6	i	-2.5	1.5
Cc1cccc(S(=O)(=O)Nc2nc3ccccc3nc2NCc2ccco2)c1	-4.6	-2.5	i	11.5	1.2
Cc1cc(C)n2cc(CSC3=NCCS3)nc2n1	-1.4	-1.1	+	-1.6	8.3
Oc1ccc(/C=N/Nc2ncc(Br)cn2)c(O)c1	-2.3	7.0	i	51.7*	-7.2
Cc1cc(C)cc(NC(=O)CSc2nc3c(oc4ccccc43)c(=O)n2-c2ccccc2)c1	0.2	9.0	i	-0.2	-6.3
O=C1C=C(NCc2ccccc2)c2ccccc2C1=O	82.5*	-2.3	i	7.2	5.4
O=C(OC(C(=O)NCc1cccs1)c1ccccc1F)c1ccco1 (configuration not stated)	-3.1	0.9	x	-4.3	-5.2
CSc1nc2ccccc2cc1/C=C(\C#N)c1ccccc1	1.1	-4.6	i	13.0	-11.1
C/C(=N\S(=O)(=O)c1ccc(C)cc1)Nc1cc(C(C)C)c(O)cc1C	0.6	0.1	i	29.1*	-1.3
COc1cccc(/C=C/C(=O)c2ccc3c(c2)OCO3)c1OC	7.4	x	x	x	4.0
CCN1CCN(C2=C(NS(=O)(=O)c3ccc(NC(C)=O)cc3)C(=O)c3ccccc3C2=O)CC1	5.5	10.4	i	21.3	-28.0
Cc1ccc(-c2ccc(/C=C/C(=O)c3ccccc3)o2)cc1	67.5*	-1.7	i	-8.7	13.2
O=C(O)COc1ccccc1C(Nc1ccccn1)c1cc(Cl)c2cccnc2c1O (configuration not stated)	0.1	-9.3	i	7.9	0.4
Cc1cccc(/N=C/c2sc3ccccc3c2O)n1	-3.6	51.5*	i	2.4	-1.6
COc1cc2c(cc1OC)-c1cc(NC3CCCCC3)nc(=O)n1CC2	-11.0	65.3*	i	-3.3	-3.1
N#Cc1c(Nc2ccccc2)s[nH]c1=O	53.5	-3.5	i	-1.9	13.8
N/C(=N\N=C/c1ccc(F)cc1)N/N=C\c1ccc(F)cc1	60.7*	-4.9	i	17.9	-4.2
CS(=O)(=O)Nc1ccccc1C(=O)c1ccccc1	-0.5	-2.1	i	-0.7	0.8
CSCCOC(=O)C1=C(C)Nc2ccc(C)cc2S1	-2.9	-8.0	i	6.0	-16.6
O=[N+]([O-])c1ccc(NNC(=S)Nc2ccc(F)cc2)cc1	1.5	2.1	i	28.7*	-29.7
CN(C)/C=N/c1nc2nccc(-c3ccc(F)cc3)n2n1	-2.0	-1.3	+	-1.6	2.2
COc1ccc(C(=O)CSc2nnc(CNC(=O)c3ccccc3F)n2C)cc1OC	-7.6	-1.8	i	-2.0	3.6
CCN(CC)S(=O)(=O)c1ccc(F)cc1	-1.0	-10.7	i	2.5	12.2
O=C(CCNS(=O)(=O)c1ccc2[nH]c(=O)oc2c1)NCc1ccccc1	-15.5	10.8	+	5.3	2.1
SMILES	Exocytosis inh	Platelet DG rel	Rce1 inh	M18AAP inhibitor	ABHD5-PLIN5 inh
CCOc1ccc(-c2n[nH]c(C)c2Oc2ccccc2OC)c(O)c1	4.0	6.6	i	-0.4	1.7
NC(=O)N1CCN(C(=O)c2ccco2)CC1	3.6	50.8*	i	-4.4	2.5
CC1=CCC(/C=N\Nc2nnc3c(n2)[nH]c2ccccc23)CC1 (configuration not stated)	x	-15.5	i	35.8*	x
Cc1[nH]nc(Nc2ccc(O)cc2)c1[N+](=O)[O-]	-1.5	-1.5	i	30.9*	-1.4
COc1ccc(N(C)C(=O)c2onc3c2CCCC3)cc1	1.4	-0.5	i	-0.3	-6.9
CCN1Cc2c(/C=C/c3ccccc3)nc3ccc(OC)cc3c2N(c2cccc(Cl)c2)C1	64.8*	2.7	i	0.8	-12.8
O=c1[nH][nH]c2cc(=O)n(-c3cccc(C(F)(F)F)c3)nc12	-0.4	3.7	i	-2.4	1.3
